According to PubChem BioAssay (NCI):
The panel holds about 83,000 compounds, 20% with a hit somewhere; the sample as a whole holds those more often.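 Note: values are percent growth. 100 is the growth of untreated cells, values between 100 and 0 indicate rising inhibition; between -100 and 0 indicates cell death.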 Unmarked numbers belong to inactive results. The source made the active and inactive calls. The calls were made as follows: active = growth percent below 10; inactive = the rest.

Key:
Assay in all cases: NCI-60 one-dose screen, 48 h (100 = growth as untreated, 0 = no growth, -100 = all killed)
SK-MEL-2 melanoma = settings: 10 µM unless noted
EKVX NSCLC = settings: 10 µM unless noted
SN12C renal = settings: 10 µM unless noted
UO-31 renal = settings: 10 µM unless noted
TK-10 renal = settings: 10 µM unless noted
ACHN renal = settings: 10 µM unless noted
CAKI-1 renal = settings: 10 µM unless noted
A498 renal = settings: 10 µM unless noted
CCRF-CEM leukemia = settings: 10 µM unless noted
MOLT-4 leukemia = settings: 10 µM unless noted
SR leukemia = settings: 10 µM unless noted
RPMI-8226 leukemia = settings: 10 µM unless noted
OVCAR-8 ovarian = settings: 10 µM unless noted
OVCAR-5 ovarian = settings: 10 µM unless noted
OVCAR-4 ovarian = settings: 10 µM
SK-OV-3 ovarian = settings: 10 µM unless noted
IGROV1 ovarian = settings: 10 µM unless noted
OVCAR-3 ovarian = settings: 10 µM unless noted
HS 578T breast = settings: 10 µM unless noted
NCI/ADR-RES ovarian = settings: 10 µM unless noted

SMILES | growth (SK-MEL-2 melanoma) | growth (EKVX NSCLC) | growth (SN12C renal) | growth (UO-31 renal) | growth (TK-10 renal) | growth (ACHN renal) | growth (CAKI-1 renal) | growth (A498 renal) | growth (CCRF-CEM leukemia) | growth (MOLT-4 leukemia) | growth (SR leukemia) | growth (RPMI-8226 leukemia) | growth (OVCAR-8 ovarian) | growth (OVCAR-5 ovarian) [%] | growth (OVCAR-4 ovarian) | growth (SK-OV-3 ovarian) [%] | growth (IGROV1 ovarian) [%] | growth (OVCAR-3 ovarian) | growth (HS 578T breast) | growth (NCI/ADR-RES ovarian)
CC(C)C1=NOC(=O)C1=Cc1cn(-c2ccccc2)nc1-c1cccc([N+](=O)[O-])c1 | 101% | 99.3% | 78.3% | 74.3% | 89.5% | 99.2% | 64.6% | 76.3% | 2.68% (active) | 3.44% (active) | -20.9% (active) | -26.8% (active) | 58% | 106 | 103% | 117 | 70.4 | 89.3% | 29.7% | 97%
COc1ccc(CC(C#N)c2ccc(Cl)cc2)cc1 (configuration not stated) | 80% | 90% | 99.7% | 102% | 109% | 102% | 68.9% | 49.7% | 76.5% | 72.7% | 36.3% | 85% | 99% | 82.9 | 103% | 89.3 | 68.8 | 77.2% | – | 42.5%
COc1ccc2nc3c(cc2c1)C(=O)CC(c1ccccc1)C3 (configuration not stated) | 70% | 44.5% | 40.7% | 34.5% | 64% | 43.9% | 31.3% | -13.5% (active) | 10.7% | 17.8% | 17.7% | 55.4% | 39% | 61.2 | 92.7% | 52.2 | 35.8 | -7.18% (active) | – | 13.2%
COc1ccc(OC)c([N+](=O)[O-])c1C(=O)CNC(C)=O | 109% | 97.5% | 100% | 84.7% | 105% | 100% | 96.4% | 94.1% | 110% | 101% | 118% | 93.4% | 99.5% | 99.9 | 103% | 105 | 106 | – | -2.16% (active) | 94.9%
CC(C)OC(=O)Nc1cc(F)ccc1F | 112% | 98.8% | 99.5% | 89.7% | 97.7% | 100% | 96.5% | 96.9% | 103% | 101% | 96.1% | 103% | 100% | 93.8 | 106% | 101 | 93.7 | – | 110% | 102%
O=C(NCc1ccccc1)C(Cl)Cl | 96.2% | 95.4% | 104% | 91.5% | 90.2% | 104% | 96.5% | 94.4% | 103% | 101% | 95.1% | 101% | 101% | 91.7 | 102% | 101 | 101 | – | 105% | 104%
O=C(Oc1ccc(Cl)cc1[N+](=O)[O-])Oc1ccc(Cl)cc1[N+](=O)[O-] | 103% | 108% | 107% | 88.8% | 120% | 108% | 104% | 154% | 102% | 97.8% | 82.1% | 100% | 108% | 108 | 119% | 120 | – | 119% | 104% | 119%
CCN(CC)CCCNCc1cc(-c2ccccc2)nc2ccccc12 | 109% | 93.7% | 48% | 23.7% | 46.8% | 101% | 100% | 75.2% | 11.8% | 8.2% (active) | 4.37% (active) | 20% | 35.1% | 109 | 56.3% | 92.4 | – | 35.7% | – | -32% (active)
CCCCCCCCCCCCNC(=S)N/N=C/c1ccccc1O | 80.8% | 89.1% | 69.4% | 37.6% | 128% | 77.1% | 65.4% | 94.3% | 46.1% | 52.4% | 44% | 55.4% | 77.9% | 99.1 | 65.2% | 102 | 65.1 | – | 91.7% | 77.1%
CCCC(NC(=O)OCc1ccccc1)C(=O)O (configuration not stated) | 128% | 96.5% | 74.3% | 65.1% | 117% | 108% | 82.9% | 80% | 118% | 111% | 121% | 68.7% | 93.5% | 94.8 | 106% | 119 | – | 106% | 71.9% | 60.4%
CCCCCCCCCCCCCCNC(=O)Nc1ccc(Cl)c(Cl)c1 | 14.5% | 31.9% | 20.2% | 8.71% (active) | 41.3% | 9.14% (active) | 10.8% | 96.7% | 63.7% | 103% | 95% | 72.6% | 30.5% | 64.8 | 24.7% | 73 | – | 15.5% | 84.2% | -0.731% (active)
O=C(N/N=C/c1c(Cl)cccc1Cl)c1cccc(Nc2ccnc(C(F)(F)F)c2)c1 | 92.2% | 74.4% | 91% | 77.4% | 90.8% | 87.5% | 88% | 95.3% | 87.8% | 88.1% | 106% | 70.1% | 89.9% | 108 | 69.3% | 102 | – | 137% | 107% | 102%
CCCCOC(=O)c1c(C)[nH]c(/C=C2\N=C(c3ccc[nH]3)C=C2OC)c1C | -64.6% (active) | -8.89% (active) | 8.83% (active) | -72.2% (active) | 9.12% (active) | -40.4% (active) | -29.2% (active) | -13.4% (active) | 12.6% | 8.13% (active) | 14.5% | -32.1% (active) | 7.7% (active) | 11 | 3.84% (active) | 34.7 | – | -37.6% (active) | -23.2% (active) | 8.85% (active)
